# Inconclusive results are not listed. Active and inactive are the calls of the source. Calls follow the shape of the dose curve; as a rule, active = well fitted inhibition curve with a large enough effect; inconclusive = small, poorly fitted or top-dose-only effect; inactive = no such curve, though single readings can be large or run the other way.
# Target: Aldehyde dehydrogenase 1A1 (Homo sapiens) (UniProt P00352)
# Assay: qHTS for Inhibitors of the Aldehyde Dehydrogenase Family (ALDH1A1) Confirmatory screens (AID 2061316); also: nearly all actives have a fitted effect of over 65% in size
# Settings: ALDH inhibition qHTS; series mostly up to 47.3 µM
# Potency is read from the fitted curve at half-maximal effect.
row,SMILES,Potency
1,O=C(O)CN1C(=O)/C(=C/c2ccc(-c3cccc(Cl)c3)o2)SC1=S,7.98 µM (active)
2,CCOC(=O)c1[nH]c2c(c1C)C(=S)CC(c1ccco1)C2 (centres undefined),2.01 µM (active)
3,CC(=O)c1c(C)n(-c2ccc(Cl)cc2)c2ccc(OC(=O)COc3ccccc3)cc12,inactive
4,COc1ccc(C2Nc3ccccc3C(=O)N2Cc2ccco2)cc1COc1ccc(N)cc1 (centres undefined),1.79 µM (active)
5,CN1CCN(c2ccc(NC(=O)CN(C)Cc3c(O)ccc4ccccc34)cc2)CC1,5.04 µM (active)
6,CC(=O)c1c(C)n(-c2ccc(C)cc2)c2ccc(OC(=O)COc3ccccc3)cc12,inactive
7,O=C1Nc2cc(Cl)ccc2/C1=C\c1cc(Cl)c(O)c(Cl)c1,22.5 µM (active)
8,CC(C)(C)c1ccc(S(=O)(=O)c2cnc(SCC(=O)Nc3ccc(F)c(Cl)c3)[nH]c2=O)cc1,0.634 µM (active)
9,Cc1oc(-c2ccccc2F)nc1CS(=O)(=O)CC(=O)N1CCN(c2cccc(C(F)(F)F)c2)CC1,inactive
10,COc1ccc(C(=O)N(Cc2ccco2)Cc2ccco2)c(O)c1,7.12 µM (active)
11,Cc1cc(C)cc(-c2ccccc2C=O)c1,inactive
12,CN(C)c1cccc(-c2cnc(N3CCC(c4ncc[nH]4)CC3)s2)c1,0.201 µM (active)
13,O=C(Cc1ccc(F)cc1)Nc1cccc(-c2nc3cccnc3s2)c1,inactive
14,Cc1sc(NC(=O)Cc2ccc3c(c2)OCO3)nc1-c1ccc2c(c1)CCN2,3.18 µM (active)
15,O=C(O)c1ccc2c(c1)C(=O)N(CCc1ccc(O)cc1)C2=O,inactive
16,CN(C)c1ccc(-c2cc[nH]c(=O)c2N)cc1,4 µM (active)
17,CCN(CC)CC(=O)c1c(C)n(C)c2ccc(OC)cc12,inactive
18,Cc1cc(C)nc(NC(=S)N2CCN(c3ccc4cn(C)nc4c3)CC2)c1,7.12 µM (active)
19,Cc1ccc(-c2ccccc2C=O)c(C)c1,inactive
